Assay results taken from the supplement of paper PMC11537057.
Structures can show the parent of a compound that is named as a salt. ± gives the standard deviation of the averaged measurements. In all, about 1,700 compounds were measured (“cell number in HSV-1-infected wells relative to infected DMSO wells (H2B-RFP signal)”: median about 100, highest 2% from about 140 on). The sample holds the highest values, similar compounds and a random draw of the others, so the mix is not that of the screen.

Tested on: A549 infected with HSV-1
Test: cell number in HSV-1-infected wells relative to infected DMSO wells (H2B-RFP signal); higher = more surviving cells (uninfected or antiviral-protected wells give about 200%; low = toxicity)
Conditions: 10 µM; 48 h; MOI: 0.1
Procedure: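 Selleck FDA-approved library (L1300) screened in duplicate at 10 µM on A549 H2B-mRuby cells in 384-well plates, infected with HSV-1 strain 17 YFP-ICP4 at MOI 0.1 one hour before drug addition. Imaged after 2 days at 37°C. Cell growth (H2B-RFP) and infection (ICP4-YFP) are expressed as % of DMSO-treated wells. Hits: growth >90% and infection <20% of DMSO.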

Row | SMILES | cell number in HSV-1-infected wells [%]
1 | Cc1c(O)cccc1C(=O)N[C@@H](CSc1ccccc1)[C@H](O)CN1C[C@H]2CCCC[C@H]2C[C@H]1C(=O)NC(C)(C)C [Nelfinavir Mesylate] | 157 ± 33
2 | CC(C)(CO)C(O)C(=O)NCCC(=O)O [Calcium D-Panthotenate] | 118 ± 22
3 | N[C@@H](CS)C(=O)O [L-Cysteine HCl] | 129 ± 9.3
4 | CCCCS(=O)(=O)N[C@@H](Cc1ccc(OCCCCC2CCNCC2)cc1)C(=O)O [Tirofiban Hydrochloride] | 128 ± 12
5 | COc1ccc(C[C@H](N)C(=O)N[C@H]2[C@@H](O)[C@H](n3cnc4c(N(C)C)ncnc43)O[C@@H]2CO)cc1 [Puromycin 2HCl] | 41.2 ± 1.6
6 | Nc1ccn(C[C@@H](CO)OCP(=O)(O)O)c(=O)n1 [Cidofovir] | 164 ± 11
7 | Nc1ccn([C@@H]2O[C@H](CO)[C@@H](O)[C@@H]2O)c(=O)n1 [Cytarabine hydrochloride] | 51.7 ± 21
8 | Nc1ccn([C@H]2CC[C@@H](CO)O2)c(=O)n1 [Zalcitabine] | 105 ± 7
9 | Nc1ccn([C@@H]2O[C@H](CO)[C@@H](O)[C@@H]2O)c(=O)n1 [Cytarabine] | 44.2 ± 11
10 | Nc1c(Br)cc(Br)cc1CN[C@H]1CC[C@H](O)CC1 [Ambroxol HCl] | 117 ± 21
11 | Nc1c(Br)cc(Br)cc1CN[C@H]1CC[C@H](O)CC1 [Ambroxol] | 63.56 ± 0.013
12 | CC(C)C[C@H](NC(=O)[C@@H](NC(=O)c1cccc(-c2ccccc2)n1)[C@@H](C)O)B(O)O | 79.7 ± 13
13 | O=C1/C(=C2\Nc3ccc(S(=O)(=O)O)cc3C2=O)Nc2ccc(S(=O)(=O)O)cc21 [Indigo carmine] | 126 ± 4.3
14 | OC[C@@H](O)CN1CCN(c2ccccc2)CC1 [Levodropropizine] | 99.4 ± 1.6
15 | CCC1(c2c[nH]cn2)Cc2ccccc2C1 [Atipamezole] | 103 ± 19
16 | CCC1(c2c[nH]cn2)Cc2ccccc2C1 [Atipamezole hydrochloride] | 95.8 ± 8.9
17 | CCCCC(CC)COC(=O)C(C#N)=C(c1ccccc1)c1ccccc1 (stereo not given) [Octocrylene] | 115 ± 4.8
18 | CCOC(=O)[C@H]1O[C@@H]1C(=O)N[C@@H](CC(C)C)C(=O)NCCC(C)C [Aloxistatin] | 150.2 ± 0.33
19 | C[C@]1(COc2ccc(N3CCC(Oc4ccc(OC(F)(F)F)cc4)CC3)cc2)Cn2cc([N+](=O)[O-])nc2O1 [Delamanid] | 117 ± 18
20 | OC[C@@H](O)[C@@H](O)[C@H](O)[C@H](O)CO [D-Mannitol] | 107 ± 11
21 | OC[C@@H](O)[C@H](O)[C@@H](O)CO [Xylitol] | 146 ± 3
22 | OC[C@@H](O)[C@@H](O)[C@H](O)[C@@H](O)CO [Sorbitol] | 97.2 ± 17
23 | Cn1nnc(-c2ccc(-c3ccc(N4C[C@H](CO)OC4=O)cc3F)cn2)n1 [Tedizolid] | 104 ± 5.8

Row | SMILES | cell number in HSV-1-infected wells [%]
24 | CCCCCCCCCCCCCCCC(=O)O[C@@H]1[C@@H](O)[C@@H](O)[C@@H]([C@H](NC(=O)[C@@H]2C[C@@H](CCC)CN2C)[C@H](C)Cl)O[C@@H]1SC [Clindamycin palmitate HCl] | 85.3 ± 3.2
25 | Cc1cc(-c2ccccc2)nnc1NCCN1CCOCC1 [Minaprine dihydrochloride] | 94.3 ± 12
26 | CN1CCC(=C2c3ccccc3CCn3c(C=O)cnc32)CC1 [Alcaftadine] | 127.9 ± 0.97
27 | Cc1ccccc1-c1cc(N2CCN(C)CC2)ncc1N(C)C(=O)C(C)(C)c1cc(C(F)(F)F)cc(C(F)(F)F)c1 [Netupitant] | 146 ± 30
28 | CCOC(=O)CCC(=O)O[C@H]1[C@H](O[C@@H]2[C@@H](C)[C@H](O[C@H]3C[C@@](C)(OC)[C@@H](O)[C@H](C)O3)[C@@H](C)C(=O)O[C@H](CC)[C@@](C)(O)[C@H](O)[C@@H](C)C(=O)[C@H](C)C[C@@]2(C)O)O[C@H](C)C[C@@H]1N(C)C [Erythromycin Ethylsuccinate] | 118 ± 17
29 | C[C@@H](O)[C@@H]1NC(=O)[C@H](CCCCN)NC(=O)[C@@H](Cc2c[nH]c3ccccc23)NC(=O)[C@H](Cc2ccccc2)NC(=O)[C@@H](NC(=O)[C@H](N)Cc2ccccc2)CSSC[C@@H](C(=O)N[C@H](CO)[C@@H](C)O)NC1=O [Octreotide Acetate] | 96.3 ± 13
30 | CC(O)C(=O)O.N (stereo not given) [Ammonium lactate] | 91.3 ± 9.4
31 | CCn1c(=O)c(-c2cc[nH]n2)cc2c(C)nc(N)nc21 | 79.6 ± 6.9
32 | CC1(C)S[C@@H]2[C@H](NC(=O)[C@H](N)c3ccccc3)C(=O)N2[C@H]1C(=O)OCOC(=O)[C@@H]1N2C(=O)C[C@H]2S(=O)(=O)C1(C)C [Sultamicillin] | 104 ± 5.9
33 | COc1cc(S(=O)(=O)O)ccc1O [Sulfogaiacol] | 98.6 ± 40
34 | O=C(Nc1nc2cccc(-c3ccc(CN4CCS(=O)(=O)CC4)cc3)n2n1)C1CC1 [Filgotinib (GLPG0634)] | 76.8 ± 6.2
35 | O=c1[nH]cnc2c1ncn2[C@@H]1O[C@H](CO)[C@@H](O)[C@H]1O [Inosine] | 126 ± 7.8
36 | Nc1nc2c(ncn2COCCO)c(=O)[nH]1 [Aciclovir] | 225 ± 2.6
37 | C=C1[C@H](CO)[C@@H](O)C[C@@H]1n1cnc2c(=O)[nH]c(N)nc21 [Entecavir] | 130 ± 39
38 | Nc1nc2c(ncn2COC(CO)CO)c(=O)[nH]1 [Ganciclovir] | 192.4 ± 0.4
39 | O=c1[nH]cnc2c1ncn2[C@H]1CC[C@@H](CO)O1 [Didanosine] | 99.6 ± 8.7
40 | C=C1[C@H](CO)[C@@H](O)C[C@@H]1n1cnc2c(=O)[nH]c(N)nc21 [Entecavir Hydrate] | 150 ± 12
41 | CC(C)[C@H](N)C(=O)OCCOCn1cnc2c(=O)nc(N)[nH]c21 [Valaciclovir HCl] | 167 ± 22
42 | CS(=O)(=O)Nc1cc2occ(NC=O)c(=O)c2cc1Oc1ccccc1 [Iguratimod] | 108 ± 15
43 | CC(C)OC(=O)CCC/C=C\C[C@@H]1[C@@H](/C=C/[C@@H](O)COc2cccc(C(F)(F)F)c2)[C@H](O)C[C@@H]1O [Travoprost] | 39.8 ± 12
44 | C[C@@H](O)[C@H]1C(=O)N2C(C(=O)[O-])=C(SC3Cn4cnc[n+]4C3)[C@H](C)[C@H]12 (stereo not given in full) [Biapenem] | 91.1 ± 10
45 | O=C(O)C(=O)O.[NH-][C@@H]1CCCC[C@H]1[NH-].[Pt+2] [Oxaliplatin] | 64.1 ± 10
